# Results reported in PubChem BioAssay (NCATS).
# Where “and” joins values, the source holds several entries; their conditions need not be identical. Identical values can stand only once. Inconclusive results are not listed. A call without a number means that no potency is given here. Unmarked numbers belong to inactive results. Calls of active or inactive are those of the source. Calls come from the whole dose curve; as a rule, active = well fitted curve in the direction sought with a large enough effect; inconclusive = small, poorly fitted or top-dose-only effect, or another doubt; inactive = no such curve, though single readings can be large; an effect the other way counts as inactive or inconclusive.
# Target: Cellular tumor antigen p53 (Homo sapiens) (UniProt P04637)
# Test: Primary qHTS for small molecule compounds that upregulate eGFP-tagged delta133p53alpha (in N-terminal) cells. (AID 2060322); note: nearly all actives have a fitted effect of over 75% in size; note: potency is the fitted concentration of half-maximal effect
# Details: NCI-H358 eGFP-delta133p53alpha fluorescence, 24 h; activation: active compounds read high
# How it was run: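 NCI-H358 cells pre-induced 24 h with 10 ng/ml doxycycline to express N-terminal eGFP-delta133p53alpha, then dosed 24 h at 37C without doxycycline; fixed, Hoechst-stained, GFP intensity by laser scanning cytometry, normalized to DMSO (0%) and 57.5 uM 5-azacytidine (100%).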
# Cellular tumor antigen p53 (Homo sapiens), sequence (P04637 whole entry, looked up): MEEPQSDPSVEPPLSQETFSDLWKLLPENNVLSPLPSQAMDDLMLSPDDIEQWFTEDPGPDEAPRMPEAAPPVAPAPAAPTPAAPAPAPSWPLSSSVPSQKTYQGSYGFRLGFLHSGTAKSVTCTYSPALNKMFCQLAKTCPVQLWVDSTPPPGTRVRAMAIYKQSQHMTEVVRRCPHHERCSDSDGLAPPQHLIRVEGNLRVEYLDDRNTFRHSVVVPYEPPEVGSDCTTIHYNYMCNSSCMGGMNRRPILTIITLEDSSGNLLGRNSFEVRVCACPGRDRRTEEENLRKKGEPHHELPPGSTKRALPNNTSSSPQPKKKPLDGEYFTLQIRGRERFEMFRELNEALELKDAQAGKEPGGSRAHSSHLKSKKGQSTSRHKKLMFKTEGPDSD
SMILES,activation,Potency
O=S(=O)(c1ccc(S(=O)(=O)n2cnc3ccccc32)cc1)N1CCCCCC1,0.333%,–
O=C(Nc1ccc(C(O)(C(F)(F)F)C(F)(F)F)cc1)c1ccc(C(F)(F)F)cc1,0%,–
C/C(=C\C(=O)C[C@@]12C(=O)O[C@]3(C)CC[C@H]1C[C@H]23)C(N)=O,9.92%,–
CC1=CC[C@@]2(C)CC[C@@](O)(C(C)C)[C@@H]2[C@@H](O)C1,11.5%,–
C=C1C(=O)OC2CC(C)C(CCC(C)=O)=CCC12 (stereo not drawn),–,16.9 µM (active)
Cc1occc(=O)c1O[C@@H]1O[C@H](COC(=O)CC(C)(O)CC(=O)O)[C@@H](O)[C@H](O)[C@H]1O (stereo partly drawn),-11.6%,–
CC1(C)CC[C@]2(C(=O)O[C@@H]3O[C@H](CO)[C@@H](O)[C@H](O)[C@H]3O)[C@H](O)C[C@]3(C)C(=CCC4[C@@]5(C)CC[C@H](O[C@@H]6OC[C@@H](O)[C@H](O)[C@H]6O)[C@@](C)(C(=O)O)C5CC[C@]43C)[C@@H]2C1 (stereo partly drawn),-16.8%,–
CC(C)C1=CC2=CCC3[C@](C)(CCC[C@@]3(C)C(=O)O)C2CC1=O (stereo partly drawn),8.93%,–
CC(C)c1ccc2c(c1)[C@H](O)CC1[C@@](C)(C(=O)O)CCC[C@]21C (stereo partly drawn),-4.46%,–
C[C@@H]1[C@H]2[C@H](O[C@@H]3O[C@H](CO)[C@@H](O)[C@H](O)[C@H]3O)OC=C(C(=O)O)[C@H]2C[C@@H]1OC(=O)/C=C/c1ccc(O)cc1,18.8%,–
CC1=C2C(=O)C=C(CO[C@@H]3O[C@H](CO)[C@@H](O)[C@H](O)[C@H]3O)[C@@H]2[C@H]2OC(=O)[C@H](C)[C@@H]2[C@@H](O)C1,-7.63%,–
CC1(C)O[C@H]2CC(=O)OC[C@]23[C@H]2CC[C@@]4(C)[C@H](c5ccoc5)OC(=O)[C@H]5O[C@]54[C@]2(C)C(=O)C[C@@H]13,-25.4% and 64.1% and 3.82%,–
Cn1cc(-c2ccc3nnc(Sc4ccc5nn(C)cc5c4)n3n2)cn1,-4.46%,–

# Target: Aldehyde dehydrogenase, mitochondrial (Homo sapiens) (UniProt P05091)
# Test: qHTS for Inhibitors of the Aldehyde Dehydrogenase Family (ALDH2) Primary screen (AID 2061308); note: nearly all actives have a fitted effect of over 55% in size
# Details: ALDH2 enzyme inhibition qHTS, 1536-well; series mostly up to 56 µM
row,SMILES,Potency
1,CC1(C)CCCC2(C)C1C(=O)C=C(C(=O)O)C2(O)C(=O)O (stereo not drawn),inactive
2,COC1=CC(=O)O[C@@H](/C=C/c2ccccc2)[C@@H]1O,inactive
3,CC1=C2C(=O)C=C(CO)[C@@H]2[C@H]2OC(=O)[C@H](C)[C@@H]2[C@@H](O)C1,inactive
4,CC1C=CC2CCCCC2C1CCC1CC(O)CC(=O)O1 (stereo not drawn),inactive
5,COC(=O)C1=COC(OC2OC(CO)C(O)C(O)C2O)C2C(C)C(OC(C)=O)C(OC(=O)c3ccccc3)C12 (stereo not drawn),inactive
6,C[C@]12CCC[C@](C)(C(=O)O)C1[C@@H](O)[C@@H](O)C13CC(CCC12)C(CO)(O[C@@H]1O[C@H](CO)[C@@H](O)[C@H](O)[C@H]1O)C3 (stereo partly drawn),inactive
7,Cc1[nH]c2ccccc2c1CCNC(=O)c1ccccc1F,inactive
8,O=C(Cc1ccc(-c2ccccc2)cc1)NC1CCC1,inactive
9,C[C@]12CC/C(=N\OCC(=O)O)C=C1CC[C@@H]1[C@@H]2[C@@H](O)C[C@@]2(C)[C@H]1CC[C@]2(O)C(=O)CO,inactive
10,N#Cc1cccc(C(=O)Nc2cc(-c3ccccc3)nn2-c2ccccc2)c1,inactive
11,COc1cc(OC)cc(C(=O)Nc2ccc(Cl)c(-c3nc4ccc(N(C)C)cc4[nH]3)c2)c1,inactive
12,C[C@@H]1O[C@@H](OC[C@H]2O[C@@H](OCCc3ccccc3)[C@H](O)[C@@H](O)[C@@H]2O)[C@H](O)[C@H](O)[C@H]1O,inactive
13,C=C1C(=O)OC2C1C(O)CC1(C)C(O)CCC(C=O)C21 (stereo not drawn),inactive
14,C[C@@H]1CCC2C(C)(C)[C@H](O)CC[C@]2(C)[C@@]12Cc1c(O)cc3c(c1O2)CNC3=O (stereo partly drawn),inactive
15,O=C(COc1cccc2c(=O)[nH]ccc12)c1ccccc1,inactive
16,CC(CCC1(O)OC2CC3C4CCC5CC(O[C@@H]6O[C@H](CO)[C@@H](O)[C@H](O)[C@H]6O[C@@H]6OC[C@@H](O)[C@H](O)[C@H]6O)C(O)CC5(C)C4CCC3(C)C2C1C)CO[C@@H]1O[C@H](CO)[C@@H](O)[C@H](O)[C@H]1O (stereo partly drawn),inactive
17,CC1CCC2(NC1)OC1CC3C4CC=C5CC(O[C@@H]6O[C@H](CO)[C@@H](O[C@@H]7O[C@@H](C)[C@H](O)[C@@H](O)[C@H]7O)[C@H](O)[C@H]6O[C@@H]6O[C@@H](C)[C@H](O)[C@@H](O)[C@H]6O)CCC5(C)C4CCC3(C)C1C2C (stereo partly drawn),inactive
18,CC1CCC2C(C)(C)[C@@H](O)CC[C@]2(C)C12Cc1c(O)cc3c(c1O2)CN(C(CCC(=O)O)C(=O)O)C3=O (stereo partly drawn),inactive
19,C/C(=N\O)c1ccc(OCC(=O)N2CCCCC2)cc1,inactive
20,Cc1noc(-c2ccc(-c3ccc(CC(=O)O)cc3)cc2)c1NC(=O)O[C@H](C)c1ccccc1,inactive

row,SMILES,Potency
1,CC(C)=CCC[C@](C)(O[C@@H]1O[C@H](CO[C@@H]2OC[C@H](O)[C@H](O)[C@H]2O)[C@@H](O)[C@H](O)[C@H]1O)[C@H]1CC[C@]2(C)[C@@H]1[C@H](O)C[C@@H]1[C@@]3(C)CC[C@H](O[C@@H]4O[C@H](CO)[C@@H](O)[C@H](O)[C@H]4O[C@@H]4O[C@H](CO)[C@@H](O)[C@H](O)[C@H]4O)C(C)(C)[C@@H]3CC[C@]12C,inactive
2,Cc1noc(=O)c2ccc(NC(=O)C(O)(CC(C)(C)c3cccc4c3OCC4)C(F)(F)F)cc12 (stereo not drawn),inactive
3,C[C@@H]1C/C=C/C=C\C=C\C=C\[C@H](O[C@@H]2O[C@H](C)[C@@H](O)[C@H](N)[C@@H]2O)C[C@@H]2O[C@](O)(C[C@@H](O)C[C@H]3O[C@@H]3/C=C/C(=O)O1)C[C@H](O)[C@H]2C(=O)O,inactive
4,CC(=O)O[C@@H]1C[C@@]2(C)C(CC[C@]3(C)C2CC=C2C4CC(C)(C)CC[C@]4(C(=O)O)CC[C@]23C)C(C)(C)[C@H]1O (stereo partly drawn),inactive
5,CC(C)(C)Oc1ccc(OCC2Cc3ccccc3CN2C(=O)c2cccc3ccccc23)cc1 (stereo not drawn),inactive
6,CC1=C2CC(C)(C)CC2C(O)C2=C(C1)C(=O)OC2O (stereo not drawn),inactive
7,COc1cc2occc2c(O[C@@H]2O[C@H](CO)[C@@H](O)[C@H](O)[C@H]2O)c1CCC(=O)O,inactive
8,O=S(=O)(c1ccc(S(=O)(=O)n2cnc3ccccc32)cc1)N1CCCCCC1,inactive
9,O=C(Nc1ccc(C(O)(C(F)(F)F)C(F)(F)F)cc1)c1ccc(C(F)(F)F)cc1,inactive
10,C/C(=C\C(=O)C[C@@]12C(=O)O[C@]3(C)CC[C@H]1C[C@H]23)C(N)=O,inactive
11,CC1=CC[C@@]2(C)CC[C@@](O)(C(C)C)[C@@H]2[C@@H](O)C1,inactive
12,C=C1C(=O)OC2CC(C)C(CCC(C)=O)=CCC12 (stereo not drawn),inactive
13,Cc1occc(=O)c1O[C@@H]1O[C@H](COC(=O)CC(C)(O)CC(=O)O)[C@@H](O)[C@H](O)[C@H]1O (stereo partly drawn),inactive
14,CC1(C)CC[C@]2(C(=O)O[C@@H]3O[C@H](CO)[C@@H](O)[C@H](O)[C@H]3O)[C@H](O)C[C@]3(C)C(=CCC4[C@@]5(C)CC[C@H](O[C@@H]6OC[C@@H](O)[C@H](O)[C@H]6O)[C@@](C)(C(=O)O)C5CC[C@]43C)[C@@H]2C1 (stereo partly drawn),inactive
15,CC(C)C1=CC2=CCC3[C@](C)(CCC[C@@]3(C)C(=O)O)C2CC1=O (stereo partly drawn),inactive
16,CC(C)c1ccc2c(c1)[C@H](O)CC1[C@@](C)(C(=O)O)CCC[C@]21C (stereo partly drawn),inactive
17,C[C@@H]1[C@H]2[C@H](O[C@@H]3O[C@H](CO)[C@@H](O)[C@H](O)[C@H]3O)OC=C(C(=O)O)[C@H]2C[C@@H]1OC(=O)/C=C/c1ccc(O)cc1,inactive
18,CC1=C2C(=O)C=C(CO[C@@H]3O[C@H](CO)[C@@H](O)[C@H](O)[C@H]3O)[C@@H]2[C@H]2OC(=O)[C@H](C)[C@@H]2[C@@H](O)C1,inactive
19,CC1(C)O[C@H]2CC(=O)OC[C@]23[C@H]2CC[C@@]4(C)[C@H](c5ccoc5)OC(=O)[C@H]5O[C@]54[C@]2(C)C(=O)C[C@@H]13,inactive
20,Cn1cc(-c2ccc3nnc(Sc4ccc5nn(C)cc5c4)n3n2)cn1,inactive
